Bioassay records deposited in PubChem by several laboratories.
CF NFkB block = inhibitors of cystic fibrosis induced NF-kB; inhibition, % at 5 µM; 360,000 compounds, 0.86% hits; KKLEB NF-kB-GFP reporter, PAF-induced, GFP fluorescence overnight;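 active = at least 50% inhibition at 5 µM, scaled per plate between neutral and stimulator controls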;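 also: PAF is a Pseudomonas aeruginosa culture filtrate used as stimulus; plate controls were PAF-stimulated DMSO wells for no effect and unstimulated DMSO wells for full effect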
KKLEB cytotox = CF airway cell cytotoxicity counter-screen. KKLEB CF airway cells viability, ATPlite luminescence, overnight; stronger effect = lower value; cells stimulated with P. aeruginosa culture filtrate. activity change (cytotoxicity), % at 5 µM. 360,000 compounds, 0.36% hits. AID 602141;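 active = corrected activity change at or below -50% at 5 µM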
Shn3 inh set2 = Schnurri-3 reporter inhibition in Clone20 osteoblasts; Clone20 osteoblast Shn3 3'UTR firefly luciferase, 24 h; inhibition, % at 12.5 µM; 360,000 compounds, 0.52% hits; AID 588674;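 active = mean inhibition of at least 75% with every replicate also reaching 75%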;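 also: 0% = median of neutral control wells and 100% = pilot-screen positive control compound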
HIF-2a block = inhibitors of HIF-2a. AID 624352. inhibition, % at 18.8 µM. 360,000 compounds, 0.72% hits. 786-0 RCC cells HIF-2a reporter, luciferase luminescence, overnight;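 active = inhibition of the luminescence signal of 40% or more relative to plate controls, in a single-dose primary screen at 18.75 µM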
LMP1 NFkB inh = reduces LMP1-driven NF-kappaB luciferase signal. LMP1-induced NF-kappaB luciferase reporter cells, luminescence. inhibition, % at 12.5 µM. 350,000 compounds, 0.69% hits. AID 504558; in the data active = inhibition above about 41%;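 also: 0% = neutral control wells and 100% = reference inhibitor control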
Peg3 prom inh = Peg3 promoter activity inhibition | HeLa PEG-Prom luciferase reporter, luminescence, overnight | 360,000 compounds, 1.7% hits | inhibition, % at 20 µM;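 active = inhibition of at least 50% at 20 µM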
Mdm2-MdmX confirm = confirmation of inhibitors of human Mdm2/MdmX interaction, set 2 | SaOS-2 split-luciferase Mdm2/MdmX complementation, luminescence | shares compounds with HIF-2a block | inhibition, % at 8 µM | 740 compounds, 99% hits;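 active = mean inhibition of the luminescence signal across two replicates at or above 26 percent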
Target sequence (O15151 whole entry, looked up): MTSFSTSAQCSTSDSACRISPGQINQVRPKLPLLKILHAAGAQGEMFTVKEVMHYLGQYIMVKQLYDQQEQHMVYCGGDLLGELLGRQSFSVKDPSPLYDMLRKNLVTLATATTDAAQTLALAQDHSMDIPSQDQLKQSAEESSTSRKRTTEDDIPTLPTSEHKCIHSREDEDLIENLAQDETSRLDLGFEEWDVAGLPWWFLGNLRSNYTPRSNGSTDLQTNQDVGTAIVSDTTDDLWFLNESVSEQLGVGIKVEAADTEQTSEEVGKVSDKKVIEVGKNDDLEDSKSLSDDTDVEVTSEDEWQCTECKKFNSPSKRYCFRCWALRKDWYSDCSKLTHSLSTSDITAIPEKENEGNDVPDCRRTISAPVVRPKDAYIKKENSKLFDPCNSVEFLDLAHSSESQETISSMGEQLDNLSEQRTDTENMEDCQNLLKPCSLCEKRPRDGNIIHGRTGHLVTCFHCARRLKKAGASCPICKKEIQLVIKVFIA
Target sequence (Q00987 whole entry, looked up): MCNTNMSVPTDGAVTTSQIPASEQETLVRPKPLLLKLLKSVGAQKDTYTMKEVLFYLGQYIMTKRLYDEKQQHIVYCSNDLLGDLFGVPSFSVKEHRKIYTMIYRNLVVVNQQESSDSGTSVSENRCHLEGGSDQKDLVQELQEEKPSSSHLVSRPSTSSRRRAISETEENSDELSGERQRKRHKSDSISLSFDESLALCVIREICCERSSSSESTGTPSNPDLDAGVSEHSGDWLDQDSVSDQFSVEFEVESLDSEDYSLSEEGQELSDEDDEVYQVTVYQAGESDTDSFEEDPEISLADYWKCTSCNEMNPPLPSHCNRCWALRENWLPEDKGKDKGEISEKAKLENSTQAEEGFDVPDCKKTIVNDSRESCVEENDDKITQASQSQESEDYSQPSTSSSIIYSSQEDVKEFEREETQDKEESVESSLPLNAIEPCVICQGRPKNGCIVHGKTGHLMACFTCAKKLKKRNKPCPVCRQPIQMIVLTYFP
HIF-2a conf = HIF-2a inhibition, single concentration confirmation; shares compounds with HIF-2a block; inhibition, % at 18.8 µM; 786-0 RCC cells, HIF-2a luciferase reporter luminescence, overnight; AID 651580; 1,800 compounds, 56% hits;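 active = mean inhibition across four replicates of at least 40 percent at the single tested concentration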
HIF-1a cs = counter-screen for HIF-2a inhibitors: HIF-1a inhibition in MiaPaCa-2 cells; shares compounds with HIF-2a block; MiaPaCa-2 HIF-1a luciferase reporter, desferoxamine, overnight; inhibition, % at 18.8 µM; 1,800 compounds, 72% hits; AID 651589;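 active = mean inhibition of the reporter signal across four replicates at the single tested dose of 50% or more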
* = called active by the depositor; x = no result shown; ! = not confirmed by another sample. An excerpt weighted towards active compounds, which were near 2.9% of everything screened.

SMILES	CF NFkB block	KKLEB cytotox	Shn3 inh set2	HIF-2a block	LMP1 NFkB inh	Peg3 prom inh	HIF-2a conf	HIF-1a cs	others
Cc1ccc(-n2nnc(-c3nccn3C)n2)cc1	-40	-6	-10	-26	16	-44	x	x
NC(=O)C1=C[C@@H](c2ccc(Br)cc2)C[C@@H](OCCCCO)O1	-19	8	-16	-7	0	0	x	x
COc1ccc(C(=O)/C=C/C(=O)N(CC(=O)NC2CCCCC2)Cc2ccc(F)cc2)c(O)c1	37	-42	14	64*	25	102*	58*	105*
COc1ccc2c(c1OC)C(=O)OC2C/C(=N\NC(N)=O)c1ccccc1 (stereo unspecified)	-7	0	-22	14	2	3	x	x
CCOC(=O)c1ccc(-c2ccc(N3C(c4cccc(OC)c4)=Cc4ccc(F)cc4C3CC(C)=O)cc2)cc1F (stereo unspecified)	x	x	x	65*	x	x	26	27
CCCc1nc([N+](=O)[O-])c(S(=O)(=O)c2ccccc2)n1CC(C)C	55*	-16	91*	45*	11	48	27	-43
CCSc1nnc(COc2ccccc2)n1CC	7	0	-4	9	2	-4	x	x
CC(/C=C/c1cccc([N+](=O)[O-])c1)=N/NC(=O)c1cccnc1	-9	4	76	-3	-5	-9	x	x
CC(C)(C)OC(=O)N1Cc2ccccc2C[C@H]1C(=O)NCC(=O)Nc1ccc2c(c1)OCCO2	-5	0	31	47*	44*	40	58*	81*
O=S(=O)(Nc1cccnc1)c1cccc(C(F)(F)F)c1	-17	7	13	7	2	-3	x	x
Cc1ccccc1Nc1nc(N)nc(COC(=O)c2ccc3c(c2)OCCO3)n1	1	-7	-10	-2	4	-1	x	x
COc1ccccc1NC(=S)NC1CCCCC1	8	-4	-3	14	2	-16	x	x
Cn1cc([N+](=O)[O-])c(C(=O)Nc2nccs2)n1	21	2	6	-28	-1	-37	x	x
COc1ccc(C(=O)NCCNc2nc3cc(C)cc(C)c3cc2C#N)c(OC)c1	x	x	x	66*	x	x	82*	98*
Cc1nc2cc(NC(=O)c3ccc([N+](=O)[O-])s3)ccc2s1	5	-12	-7	67*	21	-188	75*	93*
CCOC(=O)c1c(C)[nH]c2cc(Br)c(O)cc12	-3	9	-16	-15	-1	-191	x	x
COc1cc(C=C2C(=O)C=CC2=O)ccc1O	x	x	x	84*	x	x	99*	95*
O=C(O)CCNc1ccc(NCCC(=O)O)c2c1C(=O)c1ccccc1C2=O	-36	7	10	24	3	10	x	x
COc1ccccc1/C=N\NC(=O)c1c(C)nc2ccc(Cl)cn12	-2	4	9	16	1	15	x	x
Cc1cc(C(C)(C)CC(C)(C)C)ccc1OCCOCC[N+](C)(C)Cc1ccccc1	63*	-22	88*	-11	9	102*	x	x	Mdm2-MdmX confirm=103*
COCC(=O)N1CCC(Oc2ccc(C(=O)NC3Cc4ccccc4C3)cc2)CC1	7	9	13	44*	14	22	43*	49
Cc1ccccc1C(=O)NC1CCN(C(=O)Nc2ccc(F)cc2)CC1	-9	7	16	13	9	-290	x	x
CCc1ccc(S(=O)(=O)Nc2ccc(-c3ccc4nncn4n3)cc2)s1	30	-4	-5	42*	7	27	0	-40
Cc1cccc(NC(=O)CNC(=O)Cn2ncc(Cl)c(Cl)c2=O)c1C	92*	-61*	46	84*	-57	95*	x	x	Mdm2-MdmX confirm=103*
N#C/C(=C\c1ccccc1)C(=O)N(c1ccccn1)C1CCCCC1	1	-3	13	45*	-9	22	46*	20
SMILES	CF NFkB block	KKLEB cytotox	Shn3 inh set2	HIF-2a block	LMP1 NFkB inh	Peg3 prom inh	HIF-2a conf	HIF-1a cs	others
CCOC(=O)COc1ccc(S(=O)(=O)N2CCN(c3ccc(F)cc3)CC2)cc1	-14	2	-12	43*	-2	2	-1	0
CCCCNC(=O)c1sc(=S)n2c1[nH]c(=O)c1ccc(C(=O)NCCc3ccc(OC)c(OC)c3)cc12	26	4	13	-15	3	-1	x	x
COc1ccc(N=C2S/C(=C\c3ccc(Cl)c([N+](=O)[O-])c3)C(=O)N2CCN(C)C)cc1	50	-14	47	79*	-11	105*	4	101*
CC1=CC(C)(C)Nc2ccc(OC(=O)C(C)N3C(=O)c4ccccc4C3=O)cc21 (stereo unspecified)	8	-6	78	78*	9	-18	90*	94*
CSc1ccc(/C=N/Nc2cccc(C(=O)O)c2)cc1	1	7	75	71*	56*	68*	85*	-90
O=C1c2ccccc2-c2onc3ccc(NCc4ccco4)c1c23	-114	8	7	-49	8	-6	x	x
CC(=O)SC(C[N+](=O)[O-])c1cn(C(C)=O)c2ccccc12 (stereo unspecified)	-17	5	35	46*	-4	106*	96*	86*
O=C(CCc1nc2ccccc2c(=O)[nH]1)N1CCN(S(=O)(=O)c2ccccc2Br)CC1	25	-12	-2	48*	-5	7	23	89*
Cc1ccc(S(=O)(=O)N(C)c2cc(S(=O)(=O)N3CCOCC3)c(C)cc2C)cc1	12	-4	3	13	-10	14	x	x
O=C(O)c1cc(Cl)c(Cl)cc1C(=O)N(Cc1ccccc1)Cc1ccccc1	5	-5	-13	17	3	4	x	x
CC(C)(C)NC(=O)NC(=O)CN1CCN(c2ccccc2)CC1	6	-8	6	14	-2	6	x	x
COc1ccc2ccccc2c1/C=N/NC(=O)c1nnn(-c2nonc2N)c1C(C)C	-1	2	-4	-9	6	19	x	x
CC(C)c1c(C(=O)Nc2ccccc2)c(-c2ccccc2)c(-c2ccc(F)cc2)n1CC[C@@H](O)C[C@@H](O)CC(=O)O	17	-14	53	40*	x	19	27	-34
CCOC(=O)C(CC)(CC)C(=O)/C=C/c1ccc(Br)cc1	9	-15	31	58*	-13	75*	26	106*
